Compounds without any hit were thinned out: in the full panel of roughly 83,000, 20% have a hit.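 Plates (96-well) were seeded with cells, treated with compound at one concentration, and incubated for 48 hours before percent growth was determined.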 A number with no mark means an inactive call. Activity calls are given as the source filed them. How the source made its calls: active means growth percent below 10; inactive means the rest.

Some test systems named below: NCI-H23 lung; NCI-H226 lung; NCI-H322M lung; HOP-62 NSCLC; NCI-H460 lung; HOP-92 NSCLC; NCI-H522 lung; A549/ATCC NSCLC; 786-0 renal; COLO 205 colon.
What all share (assay): NCI-60 one-dose screen, 48 h (100 = growth as untreated, 0 = no growth, -100 = all killed)
Common to all, as to details: 10 µM unless noted

With `COc1ncc(-c2ccc3nccc(C#CCCCCC(=O)O)c3c2)cc1NS(=O)(=O)c1ccc(F)cc1F`, the growth in the assay with NCI-H23 lung is 44%; in the assay on NCI-H226 lung, 46.4%; in the assay on NCI-H322M lung it was 18.3%; with HOP-62 NSCLC, 29.9%; in the assay on NCI-H460 lung, 12.3%; with HOP-92 NSCLC it was -21.7% (active). In addition, the growth is 43.4% with NCI-H522 lung, 14.8% in the assay with A549/ATCC NSCLC, 3.82% (active) in the assay with 786-0 renal and 28.6% in the assay on COLO 205 colon.
In the case of `COC(=O)c1c(C)[nH]c(/C=C2\N=C(c3ccc[nH]3)C=C2OC)c1C`, the growth was 10% in the assay on NCI-H23 lung; -16% (active) in the assay with NCI-H226 lung; -2.96% (active) in the assay on NCI-H322M lung; -17.5% (active) in the assay with HOP-62 NSCLC; 4.82% (active) with NCI-H460 lung; -41.8% (active) in the assay on HOP-92 NSCLC. Moreover, the growth in the assay with NCI-H522 lung was -60.1% (active); in the assay on A549/ATCC NSCLC, -24.4% (active); in the assay on 786-0 renal it was -27.7% (active); with COLO 205 colon it was -54.2% (active).
Consider `O=C1/C(=C/c2ccc(OCc3ccccc3)cc2)Oc2cc(OCCN3CCCCC3)ccc21`, for which the growth is 74.5% in the assay with NCI-H23 lung; 89.6% with NCI-H226 lung; 97.9% in the assay with NCI-H322M lung; 95.7% in the assay on HOP-62 NSCLC; 70.3% in the assay on NCI-H460 lung; 70.9% in the assay on HOP-92 NSCLC. Moreover, the growth in the assay on NCI-H522 lung is 87.5%; in the assay with A549/ATCC NSCLC, 80.1%; with 786-0 renal, 69%; in the assay on COLO 205 colon, 105%.
Consider `CCOc1ccccc1/C=N\Nc1ccc(S(=O)(=O)c2ccc(N/N=C/c3ccccc3OCC)cc2)cc1`, for which the growth with NCI-H23 lung is 95.7%; with NCI-H226 lung, 79.5%; in the assay on NCI-H322M lung, 92.1%; in the assay on HOP-62 NSCLC it was 93%; in the assay on NCI-H460 lung, 98.6%; in the assay with HOP-92 NSCLC, 88.9%. Moreover, the growth was 95.2% in the assay with NCI-H522 lung, 96.7% in the assay on A549/ATCC NSCLC, 103% in the assay with 786-0 renal and 114% in the assay with COLO 205 colon.
As for `O=c1[nH]c(CN2CCN(c3cccc(Cl)c3)CC2)nc2cc(Cl)ccc12`, the growth with NCI-H23 lung is 84.9%; in the assay with NCI-H226 lung it was 87.6%; in the assay on NCI-H322M lung it was 113%; with HOP-62 NSCLC, 89.7%; in the assay with NCI-H460 lung, 104%; in the assay on HOP-92 NSCLC it was 105%. Further, the growth was 66.6% in the assay on NCI-H522 lung, 88.9% in the assay on A549/ATCC NSCLC, 90% in the assay on 786-0 renal and 106% with COLO 205 colon.
`CCN1c2ccccc2C(Cl)(c2ccc(N(C)C)cc2)c2ccccc21`: the growth was 33.8% with NCI-H23 lung; 88.2% with NCI-H226 lung; 116% in the assay with NCI-H322M lung; 73.6% in the assay on HOP-62 NSCLC; 66% with NCI-H460 lung; 59.6% in the assay on HOP-92 NSCLC. The growth was 64.2% in the assay with NCI-H522 lung, 82.9% with A549/ATCC NSCLC, 75.8% in the assay with 786-0 renal and 75.5% with COLO 205 colon.
Consider `O=c1[nH]c2cc(Cl)c(Cl)cc2n2cc3ncccc3c12`, for which the growth was 90.6% with NCI-H23 lung; 89.2% in the assay on NCI-H226 lung; 97.9% in the assay with NCI-H322M lung; 80.6% in the assay with HOP-62 NSCLC; 62.8% in the assay on NCI-H460 lung; 87.3% in the assay with HOP-92 NSCLC. Also, the growth with NCI-H522 lung was 43.8%; with A549/ATCC NSCLC it was 91.2%; in the assay with 786-0 renal it was 92.2%; with COLO 205 colon, 90.4%.
As to `COc1ccc2nc3ccccc3c(NCCNCCO)c2c1`, the growth with NCI-H23 lung was -40.3% (active); with NCI-H226 lung, -10.8% (active); with NCI-H322M lung, -25% (active); in the assay on HOP-62 NSCLC, -6.96% (active); in the assay with NCI-H460 lung, -41.3% (active); in the assay on HOP-92 NSCLC, -10.7% (active). In addition, the growth in the assay with NCI-H522 lung is -48.7% (active); with A549/ATCC NSCLC it was -27% (active); in the assay with 786-0 renal, 3.89% (active); in the assay with COLO 205 colon it was -75.3% (active).
For the molecule `CCCN1CC(c2ccc(OC)c(OC)c2)=C(c2cn(C(=O)OCC)c3ccccc23)C1=O`, the growth in the assay with NCI-H23 lung is 65.8%; in the assay with NCI-H226 lung it was 76.8%; in the assay with NCI-H322M lung it was 90.6%; with HOP-62 NSCLC it was 45.9%; with NCI-H460 lung, 37.1%; in the assay with HOP-92 NSCLC, 26.2%. In addition, the growth in the assay on NCI-H522 lung is 24%; with A549/ATCC NSCLC, 46.3%; with 786-0 renal, 54.6%; with COLO 205 colon, 41.7%.
`C=C(CN=[N+]=[N-])[C@@H]1CC[C@]2(C)[C@H](CC[C@@H]3[C@H]4[C@H]5OC(=O)[C@@]4(CCC5(C)C)CC[C@]32C)[C@@]1(C)CCC#N`: the growth was 82.2% [100 µM] in the assay on NCI-H23 lung; 83.1% [100 µM] with NCI-H226 lung; 96.9% [100 µM] with NCI-H322M lung; 90.9% [100 µM] in the assay with HOP-62 NSCLC; 73.5% [100 µM] in the assay with NCI-H460 lung; 65% [100 µM] in the assay with HOP-92 NSCLC. The growth in the assay with NCI-H522 lung is 70.2% [100 µM]; in the assay with A549/ATCC NSCLC, 78.6% [100 µM]; in the assay on 786-0 renal, 87.9% [100 µM]; with COLO 205 colon it was 100% [100 µM].
On to `C[n+]1cccc(NC(=O)c2ccc3ccc4ccc(C(=O)Nc5ccc[n+](C)c5)nc4c3n2)c1`, for which the growth is 32.3% with NCI-H23 lung; 5.55% (active) in the assay with NCI-H226 lung; 37.3% in the assay on NCI-H322M lung; 21.3% with HOP-62 NSCLC; -7.42% (active) in the assay on NCI-H460 lung; 57.5% with HOP-92 NSCLC. Also, the growth in the assay on NCI-H522 lung was -19% (active); in the assay on A549/ATCC NSCLC, -3.45% (active); in the assay with 786-0 renal it was 76.2%; in the assay on COLO 205 colon it was 75.3%.
Regarding `C[n+]1c(-c2ccccc2)c2cc(N)ccc2c2ccccc21`, the growth with NCI-H23 lung was 27.5%; in the assay with NCI-H226 lung, 26.3%; in the assay with NCI-H322M lung, 70.8%; with HOP-62 NSCLC, 63.8%; in the assay with NCI-H460 lung it was 28.4%; in the assay on HOP-92 NSCLC, 54.5%. Moreover, the growth was -5.84% (active) in the assay on NCI-H522 lung, 44.4% in the assay on A549/ATCC NSCLC, 55.3% with 786-0 renal and 16.7% in the assay on COLO 205 colon.
